Assay outcomes from PubChem BioAssay.
Most compounds without a hit are left out; they make up all but 18% or so of the library.
HepG2 tox: qHTS for Inhibitors of TGF-b: Cytotox Counterscreen | 410,000 tested, 0.76% active | HepG2 CAGA-GFP viability, ATP luminescence, 18 h | Potency, µM (titrated, usually from 46.1 µM), for inactives: at the highest dose activity change, negative = cytotoxicity, hits mostly cytotoxic | AID 588856, 2011; note: potency is the fitted concentration of half-maximal effect
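CellTiter-Glo luminescence gave cytotoxicity after 18 hours at 37 degrees C. The cells were HepG2 CAGA-GFP in 1% FBS DMEM, stimulated with 500 pg/mL TGF-beta after compound addition. %Activity was normalised to no-cell wells (complete cell-killing) and DMSO (no toxicity), and curves were fitted and classified.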
TDP1 cell noCPT: qHTS for Inhibitors of human tyrosyl-DNA phosphodiesterase 1 (TDP1): qHTS in cells in absence of CPT. DT40 Tdp1-/- hTDP1 cells, no CPT, ATP luminescence, 48 h. Potency, µM (highest dose often 46.2 µM), for inactives: top-dose activity change, negative = growth inhibition, hits mostly inhibitors. 420,000 tested, 15% active. AID 686978, 2013; note: potency is the fitted concentration of half-maximal effect; % is set by controls: 0 for no effect and ±100 for the full control effect; nearly all actives have a fitted effect of over 55% in size
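A cellular qHTS used chicken DT40 cells lacking endogenous Tdp1 but carrying stably transfected human TDP1. Compounds were applied without camptothecin, and cell growth kinetics were judged by ATP-dependent luminescence after ≥48 hr.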
IL1B secr inh: qHTS for Inhibitors of Inflammasome Signaling: IL-1-beta AlphaLISA Primary Screen; THP-1 LPS/ATP IL-1B secretion, AlphaLISA, 16 h; active compounds read low; activity change, % at 57.5 µM; 360,000 tested, 4.7% active; in the data active = activity change below about -50%; inconclusive = mostly about -30% to -49%; note: % is set by controls: 0 for no effect and ±100 for the full control effect
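THP-1 cells pretreated 1 hr with compounds (up to 57.5 uM final), then stimulated with LPS (250 ng/mL final) plus ATP (1.25 mM final); secreted IL-1B measured by AlphaLISA after 16 hr, decreased signal indicating inhibition.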
TDP1 cell CPT: qHTS for Inhibitors of human tyrosyl-DNA phosphodiesterase 1 (TDP1): qHTS in cells in presence of CPT | chicken DT40 Tdp1-/-;hTDP1 cells + 20 nM CPT, ATP luminescence, 48 h | Potency, µM (titrated, usually from 46.2 µM), for inactives: at the top dose activity change, negative = growth inhibition, hits mostly inhibitors | 420,000 tested, 12% active | AID 686979, 2013; note: potency is the fitted concentration of half-maximal effect; % is set by controls: 0 for no effect and ±100 for the full control effect; nearly all actives have a fitted effect of over 55% in size
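Cell growth measured by CellTiter-Glo luminescence after a minimum 48 h, 37 C compound exposure with 20 nM CPT in Tdp1-knockout DT40 cells stably expressing hTDP1, seeded 400/well; qHTS titration format.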
TDP1 inh: qHTS Assay for Inhibitors of Tyrosyl-DNA Phosphodiesterase (TDP1); Tyrosyl-DNA phosphodiesterase 1 (Homo sapiens), Q9NUW8; recombinant TDP1, AlphaScreen DNA substrate cleavage; Potency, µM (doses to about 130 µM), for the others: at the highest dose activity change, negative = inhibition, hits mostly inhibitors; 350,000 tested, 0.28% active; note: potency is the fitted concentration of half-maximal effect; % is set by controls: 0 for no effect and ±100 for the full control effect; nearly all actives have a fitted effect of over 40% in size
Target sequence (Q9NUW8 whole entry, looked up): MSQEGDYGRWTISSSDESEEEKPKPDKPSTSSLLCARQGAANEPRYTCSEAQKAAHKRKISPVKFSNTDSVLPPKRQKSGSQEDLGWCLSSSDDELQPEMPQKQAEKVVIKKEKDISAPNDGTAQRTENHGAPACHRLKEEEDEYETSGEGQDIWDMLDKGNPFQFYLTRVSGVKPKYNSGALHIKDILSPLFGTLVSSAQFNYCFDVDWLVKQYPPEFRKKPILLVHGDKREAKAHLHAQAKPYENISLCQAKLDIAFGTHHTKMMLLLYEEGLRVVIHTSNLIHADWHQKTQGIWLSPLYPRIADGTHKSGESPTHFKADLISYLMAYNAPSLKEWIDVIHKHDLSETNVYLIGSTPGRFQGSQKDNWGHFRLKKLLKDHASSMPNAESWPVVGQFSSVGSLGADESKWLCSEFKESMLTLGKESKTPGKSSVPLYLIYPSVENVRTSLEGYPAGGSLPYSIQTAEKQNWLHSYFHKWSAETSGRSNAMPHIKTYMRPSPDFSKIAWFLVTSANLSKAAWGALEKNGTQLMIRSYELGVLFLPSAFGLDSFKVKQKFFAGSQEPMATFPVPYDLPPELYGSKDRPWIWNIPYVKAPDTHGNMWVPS
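Here, a 5' biotin and 3' phosphotyrosine-FITC DNA oligonucleotide reports Tdp1 activity: intact substrate bridges AlphaScreen beads, while cleavage leaves a 3' phosphate and drops signal. All incubations at room temperature.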
TGFb SMAD3 inh: qHTS for Inhibitors of TGF-b; HepG2 CAGA-GFP TGF-b/SMAD3 reporter, GFP fluorescence, 18 h; TGF-beta stimulated, 500 pg/mL final; Potency, µM (titrated, usually from 46.1 µM), for the others: at the highest dose activity, negative = inhibition, actives largely listed as inhibitors; 410,000 tested, 1.2% active; AID 588855, 2011; note: potency is the fitted concentration of half-maximal effect; % is set by controls: 0 for no effect and ±100 for the full control effect; nearly all actives have a fitted effect of over 65% in size
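GFP signal (ex488/em500-530) from TGF-beta-stimulated HEPG2 CAGA-GFP cells, 500 pg/mL final, 18 h at 37 degrees C in DMEM plus 1% FBS, normalized to unstimulated and DMSO-stimulated controls.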
Active calls of the source: *; ? = inconclusive; · = no result given; [ ] = dose if it differs, or a comment. Unless noted, calls come from the whole dose curve; as a rule, active = well fitted curve in the direction sought with a large enough effect; inconclusive = small, poorly fitted or top-dose-only effect, or another doubt; inactive = no such curve, though single readings can be large; an effect the other way counts as inactive or inconclusive.

SMILES	HepG2 tox	TDP1 cell noCPT	IL1B secr inh	TDP1 cell CPT	TDP1 inh	TGFb SMAD3 inh
CC(C)Sc1ncc(Cl)c(C(=O)N(Cc2ccc(N(C)C)cc2)C2CCS(=O)(=O)C2)n1 (stereo not drawn)	1%	?	·	16µM*	2%	1%
CS(=O)(=O)c1ccc(C(=O)N(CCc2ccccc2)Cc2ccccc2)cc1	-5%	-2%	-2	-23%	3%	0%
O=C(CSc1nnc2ccccn12)NNC(=O)c1ccccc1F	-6%	0%	-15	7%	-1%	8%
COc1cccc2sc(Nc3nc(-c4ccccn4)cs3)nc12	·	·	·	·	11%	·
Cc1cccc(NC(=O)CSCC(=O)OCc2ccccn2)c1	-1%	0%	18	-6%	0%[0.505 µM]	-7%
CC(C)NC(=O)C1(C)CCN1C(=O)c1ccccc1F (stereo not drawn)	-1%	-3%	31	-14%	·	-1%
N#C/C(=C(/O)CSc1ccccc1C(=O)O)c1nc2ccccc2s1	-15%	?	21	-13%	6%	-23%
COc1ccccc1Cc1c(-c2ccc(C#N)cc2)nc2c(C)cc(Br)cn12	-1%	?	8	?	·	-3%
COc1ccc2c(c1)c(C)cc[n+]2Cc1ccccc1	-39%	1.6µM*	-26	2.6µM*	·	?
COc1cccc(-n2c(C)cc(/C=C3\C(=N)N4N=C(CC(=O)N5CCOCC5)SC4=NC3=O)c2C)c1	-9%	9%	36	-3%	·	3%
O=C(C1CCCN(c2ncnc3c2nc2n3CCCCC2)C1)N1CCN(c2ccccc2F)CC1 (stereo not drawn)	0%	9.2µM*	-6	?	4%	-4%
CC/C(=C\c1oc2cc3ccccc3cc2[n+]1CC)Nc1ccccc1	0%	13µM*	-107*	4.6µM*	5%	0%
CCOc1cccc(-c2nn3c(-c4cc(C)[nH]n4)nnc3s2)c1	-24%	?	-77*	?	5%	-11%
CCOC(=O)C1CCN(C(=O)c2ccc(-n3ccc4ccccc43)s2)CC1	0%	21µM*	·	?	0%	·
CCOC(=O)C1(CCc2ccccc2)CCN(C(=O)c2occc2C)CC1	-36%	15µM*	-12	?	3%	-8%
CN1CCN(C(CNC(=O)Nc2ccc(Cl)cc2)c2ccc(F)cc2)CC1 (stereo not drawn)	-17%	?	?	?	3%	2%
CCCCCn1c(C(C)NC(=O)CCC)nc2ccccc21 (stereo not drawn)	-10%	18µM*	25	12µM*	3%	0%
O=c1[nH]c2cccc(Cl)c2n(CCNc2ncc(C(F)(F)F)cc2Cl)c1=O	-45%	?	-29	?	-5%	?
COc1ccc(-c2c(C#Cc3ccsc3)c3cc(-c4ccc5c(c4)OCO5)ccc3n2C)cc1	2%	-19%	9	-28%	0%	3%
Cc1cccc(N2CCN(C(=O)NC(C)c3ccc(F)c(F)c3)CC2)c1C (stereo not drawn)	-21%	?	-26	?	·	2%
CN(C)CCNC(=O)c1cccc2ccc(-c3ccc(-c4ccccc4)cc3)nc12	-92%	?	-57*	?	·	-15%
COc1ccccc1NC(=O)c1c(NC(=O)c2ccco2)sc2c1CCC2	-1%	?	-18	?	4%	1%
Cc1ccc(NC(=O)Cc2ccc(-n3c(C)nc4cccnc43)cc2)cc1C	-21%	18µM*	·	12µM*	6%	?
COc1ccc(NC(=O)C2Cc3ccccc3O/C2=N\O)cc1 (stereo not drawn)	6%	4%	-7	9%	·	0%
COC(=O)c1ccc(NC(=O)CCN2C(=O)C3C4CCC(C4)C3C2=O)cc1 (stereo not drawn)	-15%	-21%	2	-4%	4%[56.1 µM]	-6%
SMILES	HepG2 tox	TDP1 cell noCPT	IL1B secr inh	TDP1 cell CPT	TDP1 inh	TGFb SMAD3 inh
CCOC(=O)c1c(NC(=O)c2ccc(OC)cc2)sc2c1CCCCC2	7%	-28%	·	-18%	0%[12.3 µM]	9%
CCCCc1nc2ccn(CC(=O)N(C)C)c(=O)c2n1Cc1ccc(-c2ccccc2-c2nn[nH]n2)cc1	·	·	·	·	-1%	·
O=C1c2ccccc2CSc2c(O)cccc21	12%	-37%	-64*	?	·	-7%
CC1(Cc2cccc(F)c2)C(=O)Nc2ccc(S(=O)(=O)NC3CCCCC3)cc21 (stereo not drawn)	-27%	?	15	?	·	-24%
COc1ccc(NC(=O)NCCCN2CCN(c3cc(C)ccc3C)CC2)cc1	13µM*	8.2µM*	-28	8.2µM*	5%	?
COC(=O)c1cc(O)cc(OC)c1Oc1cc(C)cc(O)c1C(=O)O	-27%	1µM*	?	1.2µM*	·	-26%
COC(=O)c1ccc(NC(=O)c2ccccc2OCC(=O)Nc2ccc(Br)cc2)cc1	·	10µM*	·	?	·	·
COc1ccc(-c2ccc(/C=N/N3C(=O)C4C5C=CC(C6CC56)C4C3=O)o2)c([N+](=O)[O-])c1 (stereo not drawn)	-4%	23µM*	-1	?	7%	4%
COc1ccc(S(=O)(=O)N2CCCC(C(=O)N3CCN(Cc4ccccc4)CC3)C2)cc1Cl (stereo not drawn)	-25%	15µM*	?	21µM*	·	-7%
CC1=NN(C(N)=S)C(=O)C1N=Nc1cccc(C)c1 (stereo not drawn)	-38%	5.8µM*	5	3.3µM*	·	1.8µM*
COc1ccccc1S(=O)(=O)N(C)C[C@@H]1OCc2cnnn2CCCC(=O)N([C@@H](C)CO)C[C@@H]1C	-14%	-20%	12	-14%	·	-4%
CSc1ccc(CCNC(=O)c2ccc(CS(=O)(=O)c3ccc(Br)cc3)o2)cc1	-16%	21µM*	·	23µM*	0%	-25%
COc1cccc(-c2cc(C(=O)Nc3ccc(N(C)C(C)=O)cc3)c3cc(Br)ccc3n2)c1	-23%	1.8µM*	-1	1.8µM*	·	9%
C[C@H]1CCC/C=C/[C@@H]2C[C@H](O)C[C@H]2[C@H](O)[C@H](S(=O)c2ccc(O)cc2)CC(=O)O1 (stereo partly drawn)	-46%	0.73µM*	?	0.58µM*	·	0.13µM*
Cc1nn2c(-c3ccccc3)ccnc2c1Br	-24%	?	25	?	·	2%
